Results reported in the supplement of paper PMC6555819.

What follows are sequences tested on PXR:RXRa (NR concentration 270 nM, RXRa partner concentration 90 nM) (assay: PBM binding z-score (relative to random genomic background probes); higher = stronger binding; sequences stand for … in GC…GCGATTGACAGCGTAGAATGAAGG).
In short: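 Binding buffer was PBS pH 7.4 with 2% milk, 0.02% Triton X-100, 1 mM DTT, 0.2 mg/mL BSA and 0.4 mg/ml salmon testes DNA. In it, ligand-free nuclear receptor dimers were incubated 1 h on custom Agilent 4×180K protein-binding microarrays carrying double-stranded probes. Antibodies against each partner (one per run) detected binding, and z-scores were calculated against random background probes after regression normalization of scanned fluorescence.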
In the case of ATTACAGGGTCATCGTAGGCCAGAGTACGCACAG, the PBM binding z-score is reported as 5.5.
With ACTCGGAGGACAAAGGTCAGATCTACGCCAGTGA the PBM binding z-score was 3.86.
TTACCAAGGTGAGCTGAGGTCGCTGATCCAACTC showed a PBM binding z-score of 3.58.
CCTCGGAGGACAGAAGGTCTGAGCTGTCCGCTTT showed a PBM binding z-score of -0.674.
For GCCTACGGGTCAAAGGTTATAGCATGAATAGAAT, the PBM binding z-score was 6.12.
With TAGCCTAGGTCAGTGGGCCAGTATAGTACGCATC the PBM binding z-score was 0.1.
CCTAGCAGGCCAATCTGGGGCACTCAAGGCTTGA showed a PBM binding z-score of -0.51.
GCTCGGAGGACCAGGTCAGAGCTTTGTCCGTAGA showed a PBM binding z-score of 0.343.
With GCTATTAGTTCAAAGGGCAACCGAATGATTCTCG the PBM binding z-score was 3.21.
In the case of ACAGACAGGTGGTGAAGGTAACTCAGGCTATCAT, the PBM binding z-score is reported as -0.271.
Work on TCTAGTTGGTCAAAGTTCACACACTCGAAATGCG yielded a PBM binding z-score of 5.09.
For TCACCAAGGTGAGCTGAGGTCGTTGATCCAACTC, the PBM binding z-score was 5.13.
CCTGCTAGGTCAATGGGCAGCTAAAGCAGCTCGC was tested, and the PBM binding z-score was 0.352.
With TCGAGTAGGTTAGTAGGGGCATTCAGCCAACATA the PBM binding z-score was 0.244.
TCGAGTAGGTTACCAATGGGGCATGCAGCTTTCT was tested, and the PBM binding z-score was 0.0825.
TCGTGTAGGTTACCAATGGGGCATTCAGCTTTCT gave a PBM binding z-score of 0.375.
Sequence TCAGACAGGTGAAGGTAACTGAGGTACGCAGTCG has a PBM binding z-score of 0.388.
In the case of ATCTCTAGGTAAAGATAGTTCAGTGAATGCAAAT, the PBM binding z-score is reported as 0.795.
In the case of TCTAGTTGTTCACGGAGGTCACACACGACGGGTA, the PBM binding z-score is reported as 4.27.
With TAGCCTAGCTCATGGGCCAGTATACCACGCGAAC the PBM binding z-score was -0.739.
With CAAACTAGGTCCAAGGTCAAAGTCGAGCCAACCA the PBM binding z-score was 3.7.
With ATCTCTAGGTAAGACTCAGTTTAGTGAAGAACGC the PBM binding z-score was 0.177.
With CGTCCAAGCTCAAGGTCAGTGAAAGAGACTCGAA the PBM binding z-score was 1.51.
TAGCCTAGGTCATGCGGTCCAGTATAGTGTCGGC showed a PBM binding z-score of 1.77.
ACTAGCAGGCCAAGTTAGGGTCACTCAAACAAAG was tested, and the PBM binding z-score was 3.
Sequence GGAACGAGGGCAAAGCTGATAGCATCTGTCGACG has a PBM binding z-score of 0.048.
With ATCTCAAGGTAACCAAGTTCAGTGAATGCCGAAC the PBM binding z-score was 2.82.
Work on CGAACTAGGTCATCCACGACAGTGAATACATTGA yielded a PBM binding z-score of 1.59.
With CGAACGAGGGCATGTGTTGATAGCAAATGCCGAT the PBM binding z-score was 0.241.
Work on ACAGACAGGTGCTGAAGGTAACTCAGGCTATCAT yielded a PBM binding z-score of -0.445.
CCGACTGGGGCAAAGGTTACCGTACTCAGTACGA gave a PBM binding z-score of 2.04.
GCTCGGAGTACAAGGTCAGAGCTTTGTCCGTAGA was tested, and the PBM binding z-score was 1.67.
Sequence TCTCGGAGGACACGAAAGTTCAGAGCTCGACATC has a PBM binding z-score of 3.3.
CCTCGGAGGACAGAAGGTCAGACCTGTCCGCTTT gave a PBM binding z-score of 1.69.
ATCTCTAGGTAAAGTTCAGTCAAAGATCGATAGA showed a PBM binding z-score of 2.32.
Work on CCTTACGGATCAAGGTTATAGCACGGGTGGTACG yielded a PBM binding z-score of 0.548.
AGAACGAGGGCACGCAGAGTTGATAGCAGAGTAG was tested, and the PBM binding z-score was 1.55.
For TCTGCTCGGTCAACGATGGTCAGCTAATCTGCTA, the PBM binding z-score was -0.246.
Work on CCGGACAGGTGAAAGGTAACTCAGTCTGGTACGC yielded a PBM binding z-score of 0.988.
In the case of CCTCGGAGGACAGAAGGTCACAGCTGTCCGCTTT, the PBM binding z-score is reported as 3.33.
